Legend:
Assay in all cases: DAPPL (digital affinity profiling via proximity ligation, sequencing); 10 mM Tris-HCl pH 7.5, 50 mM NaCl, 1 mM DTT, 4% glycerol, room temperature, 30 min; GST-TFs on glutathione beads, 16-mer random dsDNA library, 0.1% formaldehyde crosslink after washing; high values mean tight binding
[1] = target: T1, FEV (Homo sapiens, UniProt Q99581 1-238); details: protein: recombinant; tags: N-terminal GST; dsDNA, one strand shown
T1 sequence: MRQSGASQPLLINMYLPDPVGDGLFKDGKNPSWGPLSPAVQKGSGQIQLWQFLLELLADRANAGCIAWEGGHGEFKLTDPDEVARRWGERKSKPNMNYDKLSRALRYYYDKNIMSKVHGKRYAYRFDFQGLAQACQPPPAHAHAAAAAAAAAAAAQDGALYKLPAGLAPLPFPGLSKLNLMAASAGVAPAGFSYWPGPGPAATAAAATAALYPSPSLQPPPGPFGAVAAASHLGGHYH
Outline: (§1)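 Binding signal is given per hexamer as its read frequency for a factor divided by its frequency in the tag-only sample. GST-fused human transcription factors were expressed in yeast, captured on glutathione beads, barcoded with DNA and pooled with that sample, then incubated with 200 nmole of a 16-mer random double-stranded DNA library in Tris/NaCl/DTT/glycerol buffer for 30 min at room temperature. The pools were then washed, crosslinked, proximity-ligated, amplified by PCR and sequenced on an Illumina NextSeq500.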

[2] = target: ETV5 (Homo sapiens, UniProt P41161 1-510); details: protein: recombinant; tags: N-terminal GST; dsDNA, one strand shown
Sequence of ETV5 (P41161 whole entry): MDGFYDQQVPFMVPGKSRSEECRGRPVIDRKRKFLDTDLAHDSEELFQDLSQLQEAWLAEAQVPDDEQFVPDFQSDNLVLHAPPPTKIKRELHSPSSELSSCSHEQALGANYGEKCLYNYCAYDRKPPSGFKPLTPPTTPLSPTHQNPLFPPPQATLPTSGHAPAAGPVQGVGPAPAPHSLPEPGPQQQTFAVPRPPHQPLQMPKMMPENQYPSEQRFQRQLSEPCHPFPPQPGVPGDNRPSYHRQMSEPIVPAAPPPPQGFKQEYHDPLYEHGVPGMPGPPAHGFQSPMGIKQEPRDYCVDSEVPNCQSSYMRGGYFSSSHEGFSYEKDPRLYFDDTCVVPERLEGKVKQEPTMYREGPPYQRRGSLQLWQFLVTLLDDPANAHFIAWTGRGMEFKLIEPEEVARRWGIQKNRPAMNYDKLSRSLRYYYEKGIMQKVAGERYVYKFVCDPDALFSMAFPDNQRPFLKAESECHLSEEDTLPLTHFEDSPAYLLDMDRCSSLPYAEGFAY
Outline: as §1

[3] = target: HSF1 (Homo sapiens, UniProt Q00613 1-529); details: protein: recombinant; tags: N-terminal GST; chain copies: 3; dsDNA, one strand shown
Sequence of HSF1 (Q00613 whole entry): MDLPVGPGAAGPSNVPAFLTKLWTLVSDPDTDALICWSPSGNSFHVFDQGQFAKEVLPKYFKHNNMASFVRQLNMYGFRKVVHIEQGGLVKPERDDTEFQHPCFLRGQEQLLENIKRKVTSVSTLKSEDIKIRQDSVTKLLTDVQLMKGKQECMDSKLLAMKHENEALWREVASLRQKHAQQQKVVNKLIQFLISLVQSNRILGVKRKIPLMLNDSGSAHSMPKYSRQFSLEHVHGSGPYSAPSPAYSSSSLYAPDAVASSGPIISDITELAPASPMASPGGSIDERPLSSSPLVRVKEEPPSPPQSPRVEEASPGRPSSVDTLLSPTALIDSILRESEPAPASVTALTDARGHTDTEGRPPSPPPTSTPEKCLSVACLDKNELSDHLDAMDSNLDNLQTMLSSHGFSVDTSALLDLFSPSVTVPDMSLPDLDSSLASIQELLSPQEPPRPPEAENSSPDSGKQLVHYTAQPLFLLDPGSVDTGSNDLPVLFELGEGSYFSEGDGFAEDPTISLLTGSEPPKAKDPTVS
Outline: as §1

[4] = target: T2, SPIC (Homo sapiens, UniProt Q8N5J4 1-248); details: protein: recombinant; tags: N-terminal GST; dsDNA, one strand shown
T2 sequence: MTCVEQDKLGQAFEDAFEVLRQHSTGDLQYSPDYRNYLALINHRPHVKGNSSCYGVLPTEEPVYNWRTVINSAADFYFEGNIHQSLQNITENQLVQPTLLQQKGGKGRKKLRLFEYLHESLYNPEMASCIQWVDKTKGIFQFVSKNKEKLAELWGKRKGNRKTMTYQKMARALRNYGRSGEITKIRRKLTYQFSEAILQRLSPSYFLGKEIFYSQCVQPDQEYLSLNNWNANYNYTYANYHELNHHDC
Outline: as §1

[5] = target: ELF4 (Homo sapiens, UniProt Q99607 1-663); details: protein: recombinant; tags: N-terminal GST; dsDNA, one strand shown
Sequence of ELF4 (Q99607 whole entry): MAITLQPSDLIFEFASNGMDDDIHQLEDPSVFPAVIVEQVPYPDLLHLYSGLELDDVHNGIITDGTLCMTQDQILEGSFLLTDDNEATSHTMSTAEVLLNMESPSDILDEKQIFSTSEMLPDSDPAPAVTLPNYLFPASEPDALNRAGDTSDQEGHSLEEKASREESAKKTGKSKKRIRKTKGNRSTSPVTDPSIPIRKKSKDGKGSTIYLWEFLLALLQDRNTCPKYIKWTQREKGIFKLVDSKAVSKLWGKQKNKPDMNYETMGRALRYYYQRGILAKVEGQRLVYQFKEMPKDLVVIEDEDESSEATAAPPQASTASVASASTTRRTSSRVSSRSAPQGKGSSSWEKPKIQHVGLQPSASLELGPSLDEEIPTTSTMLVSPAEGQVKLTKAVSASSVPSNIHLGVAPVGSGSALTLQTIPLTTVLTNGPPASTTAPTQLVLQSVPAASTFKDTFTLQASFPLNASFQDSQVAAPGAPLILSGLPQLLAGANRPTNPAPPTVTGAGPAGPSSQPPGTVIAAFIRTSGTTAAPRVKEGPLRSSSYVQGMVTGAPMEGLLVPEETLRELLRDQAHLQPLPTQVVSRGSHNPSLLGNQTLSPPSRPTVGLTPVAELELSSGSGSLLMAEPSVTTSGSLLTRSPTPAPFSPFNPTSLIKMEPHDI
Outline: as §1

[6] = target: T3, ELK4 (Homo sapiens, UniProt P28324-2 1-405); details: protein: recombinant; tags: N-terminal GST; dsDNA, one strand shown
T3 sequence: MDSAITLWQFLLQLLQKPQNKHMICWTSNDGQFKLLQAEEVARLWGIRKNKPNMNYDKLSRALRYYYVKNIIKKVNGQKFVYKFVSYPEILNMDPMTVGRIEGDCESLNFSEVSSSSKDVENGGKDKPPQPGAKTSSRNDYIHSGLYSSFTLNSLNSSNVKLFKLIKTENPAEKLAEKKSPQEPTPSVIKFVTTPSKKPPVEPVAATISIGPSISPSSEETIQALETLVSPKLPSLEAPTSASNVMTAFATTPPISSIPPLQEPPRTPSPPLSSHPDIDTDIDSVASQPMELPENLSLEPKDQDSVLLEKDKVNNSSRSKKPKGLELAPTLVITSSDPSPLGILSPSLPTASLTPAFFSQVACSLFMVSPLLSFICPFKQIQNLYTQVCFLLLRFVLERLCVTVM
Outline: as §1

[7] = target: T4, ETV2 (Homo sapiens, UniProt O00321 1-342); details: protein: recombinant; tags: N-terminal GST; dsDNA, one strand shown
T4 sequence: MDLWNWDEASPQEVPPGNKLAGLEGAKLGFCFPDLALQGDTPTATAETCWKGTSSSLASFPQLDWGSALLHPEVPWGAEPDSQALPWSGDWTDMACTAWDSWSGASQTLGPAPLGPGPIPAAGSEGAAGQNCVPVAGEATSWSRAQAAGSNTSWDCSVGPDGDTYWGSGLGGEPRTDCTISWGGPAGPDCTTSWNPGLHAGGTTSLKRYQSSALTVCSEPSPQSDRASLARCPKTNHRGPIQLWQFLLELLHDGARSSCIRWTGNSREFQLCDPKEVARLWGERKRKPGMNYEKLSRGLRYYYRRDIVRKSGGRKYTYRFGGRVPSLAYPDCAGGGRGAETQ
Outline: as §1

[8] = target: T5, ELF3 (Homo sapiens, UniProt P78545 1-371); details: protein: recombinant; tags: N-terminal GST; dsDNA, one strand shown
T5 sequence: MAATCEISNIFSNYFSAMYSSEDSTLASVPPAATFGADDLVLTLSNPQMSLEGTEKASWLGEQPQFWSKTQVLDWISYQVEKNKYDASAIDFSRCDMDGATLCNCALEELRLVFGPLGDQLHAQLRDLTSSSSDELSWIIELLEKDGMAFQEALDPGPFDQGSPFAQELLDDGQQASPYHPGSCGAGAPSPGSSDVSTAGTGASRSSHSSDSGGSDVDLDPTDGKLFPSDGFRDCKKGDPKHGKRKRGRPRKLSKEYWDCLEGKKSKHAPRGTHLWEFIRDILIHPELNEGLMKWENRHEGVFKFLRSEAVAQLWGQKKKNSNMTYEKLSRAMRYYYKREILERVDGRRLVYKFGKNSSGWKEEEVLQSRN
Outline: as §1

[9] = target: CRX (Homo sapiens, UniProt O43186 1-299); details: protein: recombinant; tags: N-terminal GST; dsDNA, one strand shown
Sequence of CRX (O43186 whole entry): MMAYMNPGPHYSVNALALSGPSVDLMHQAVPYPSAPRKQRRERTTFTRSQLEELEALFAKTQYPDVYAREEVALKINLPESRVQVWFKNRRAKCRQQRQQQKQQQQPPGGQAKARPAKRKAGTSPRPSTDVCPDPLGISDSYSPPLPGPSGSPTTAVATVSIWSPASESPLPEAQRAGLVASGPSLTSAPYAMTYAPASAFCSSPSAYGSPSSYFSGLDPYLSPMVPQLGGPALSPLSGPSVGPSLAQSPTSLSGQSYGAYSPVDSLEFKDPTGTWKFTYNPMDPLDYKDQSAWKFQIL
Outline: as §1

[10] = target: ETV1 (Homo sapiens, UniProt P50549 1-477); details: protein: recombinant; tags: N-terminal GST; dsDNA, one strand shown
Sequence of ETV1 (P50549 whole entry): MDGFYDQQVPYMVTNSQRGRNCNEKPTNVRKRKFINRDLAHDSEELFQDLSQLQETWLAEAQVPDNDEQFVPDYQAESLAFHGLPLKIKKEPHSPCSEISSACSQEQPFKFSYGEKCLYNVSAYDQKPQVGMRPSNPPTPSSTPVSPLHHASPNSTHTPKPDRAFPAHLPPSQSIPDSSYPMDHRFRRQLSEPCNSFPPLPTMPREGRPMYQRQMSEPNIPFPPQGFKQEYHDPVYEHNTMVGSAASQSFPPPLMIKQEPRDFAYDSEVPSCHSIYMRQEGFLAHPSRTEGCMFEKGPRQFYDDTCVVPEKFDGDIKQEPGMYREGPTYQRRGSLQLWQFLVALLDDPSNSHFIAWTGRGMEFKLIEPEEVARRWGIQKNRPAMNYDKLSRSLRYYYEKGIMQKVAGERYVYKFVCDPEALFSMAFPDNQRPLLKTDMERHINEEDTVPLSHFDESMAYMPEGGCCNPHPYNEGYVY
Outline: as §1

[11] = target: T6, ERF (Homo sapiens, UniProt P50548 1-548); details: protein: recombinant; tags: N-terminal GST; dsDNA, one strand shown
T6 sequence: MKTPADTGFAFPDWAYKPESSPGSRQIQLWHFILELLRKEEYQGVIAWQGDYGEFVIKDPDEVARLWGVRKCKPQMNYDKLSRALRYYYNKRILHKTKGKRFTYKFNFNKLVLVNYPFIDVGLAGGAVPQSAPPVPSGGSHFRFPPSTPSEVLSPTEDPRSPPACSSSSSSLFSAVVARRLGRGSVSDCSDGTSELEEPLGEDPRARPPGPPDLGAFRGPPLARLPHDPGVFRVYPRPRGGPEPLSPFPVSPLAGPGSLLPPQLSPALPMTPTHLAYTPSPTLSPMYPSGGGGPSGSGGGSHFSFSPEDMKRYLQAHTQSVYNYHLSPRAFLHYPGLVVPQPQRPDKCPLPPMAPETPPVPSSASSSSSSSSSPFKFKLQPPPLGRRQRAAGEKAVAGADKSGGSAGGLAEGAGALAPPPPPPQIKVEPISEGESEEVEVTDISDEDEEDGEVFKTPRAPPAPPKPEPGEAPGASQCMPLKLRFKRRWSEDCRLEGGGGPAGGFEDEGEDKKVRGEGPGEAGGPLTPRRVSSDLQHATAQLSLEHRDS
Outline: as §1

[12] = target: T7, ETV3L (Homo sapiens, UniProt Q6ZN32 1-361); details: protein: recombinant; tags: N-terminal GST; dsDNA, one strand shown
T7 sequence: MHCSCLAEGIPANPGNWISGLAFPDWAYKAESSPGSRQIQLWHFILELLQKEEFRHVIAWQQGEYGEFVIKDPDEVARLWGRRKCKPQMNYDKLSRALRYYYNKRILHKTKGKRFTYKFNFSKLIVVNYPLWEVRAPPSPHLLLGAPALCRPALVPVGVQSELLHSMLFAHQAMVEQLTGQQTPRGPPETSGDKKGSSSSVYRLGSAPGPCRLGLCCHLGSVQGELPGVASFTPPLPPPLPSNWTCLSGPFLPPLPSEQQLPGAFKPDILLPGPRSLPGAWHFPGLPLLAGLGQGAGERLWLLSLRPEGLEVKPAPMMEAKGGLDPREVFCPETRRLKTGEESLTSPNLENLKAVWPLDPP
Outline: as §1

[13] = target: T8, ETS2 (Homo sapiens, UniProt P15036 1-469); details: protein: recombinant; tags: N-terminal GST; dsDNA, one strand shown
T8 sequence: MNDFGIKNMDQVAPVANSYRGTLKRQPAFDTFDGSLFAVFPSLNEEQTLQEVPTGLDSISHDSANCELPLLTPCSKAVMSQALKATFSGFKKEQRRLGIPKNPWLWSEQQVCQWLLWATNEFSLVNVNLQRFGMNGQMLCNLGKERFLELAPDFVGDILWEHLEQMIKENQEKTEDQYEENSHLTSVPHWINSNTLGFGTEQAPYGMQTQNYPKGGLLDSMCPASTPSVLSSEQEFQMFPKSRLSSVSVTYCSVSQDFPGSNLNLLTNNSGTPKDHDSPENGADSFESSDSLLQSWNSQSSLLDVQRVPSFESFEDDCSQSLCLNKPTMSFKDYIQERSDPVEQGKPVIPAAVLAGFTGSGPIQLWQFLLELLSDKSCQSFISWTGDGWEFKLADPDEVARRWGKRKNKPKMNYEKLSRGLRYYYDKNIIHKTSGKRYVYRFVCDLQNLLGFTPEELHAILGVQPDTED
Outline: as §1

[14] = target: T9, SPDEF (Homo sapiens, UniProt O95238 1-335); details: protein: recombinant; tags: N-terminal GST; dsDNA, one strand shown
T9 sequence: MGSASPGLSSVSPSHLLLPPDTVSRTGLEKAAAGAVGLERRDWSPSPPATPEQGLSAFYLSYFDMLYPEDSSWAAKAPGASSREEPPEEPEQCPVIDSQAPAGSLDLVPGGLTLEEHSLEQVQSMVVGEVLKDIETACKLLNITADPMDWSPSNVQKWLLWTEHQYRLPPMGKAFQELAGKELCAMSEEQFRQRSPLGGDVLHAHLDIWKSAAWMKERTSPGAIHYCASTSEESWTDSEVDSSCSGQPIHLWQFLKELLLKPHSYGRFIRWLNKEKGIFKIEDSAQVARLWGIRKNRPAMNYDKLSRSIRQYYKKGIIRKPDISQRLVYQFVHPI
Outline: as §1

[15] = target: T10, ETV7 (Homo sapiens, UniProt Q9Y603 1-341); details: protein: recombinant; tags: N-terminal GST; dsDNA, one strand shown
T10 sequence: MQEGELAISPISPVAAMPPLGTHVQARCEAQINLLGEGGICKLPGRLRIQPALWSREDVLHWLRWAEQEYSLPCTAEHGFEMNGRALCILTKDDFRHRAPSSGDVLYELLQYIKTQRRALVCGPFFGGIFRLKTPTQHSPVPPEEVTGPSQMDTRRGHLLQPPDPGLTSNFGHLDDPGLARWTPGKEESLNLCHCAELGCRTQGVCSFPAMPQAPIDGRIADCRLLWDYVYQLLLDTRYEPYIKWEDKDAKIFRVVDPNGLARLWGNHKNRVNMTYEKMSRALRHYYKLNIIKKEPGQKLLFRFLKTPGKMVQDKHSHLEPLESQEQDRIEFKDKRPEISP
Outline: as §1

[16] = target: T11, ELF5 (Homo sapiens, UniProt Q9UKW6-2 1-255); details: protein: recombinant; tags: N-terminal GST; dsDNA, one strand shown
T11 sequence: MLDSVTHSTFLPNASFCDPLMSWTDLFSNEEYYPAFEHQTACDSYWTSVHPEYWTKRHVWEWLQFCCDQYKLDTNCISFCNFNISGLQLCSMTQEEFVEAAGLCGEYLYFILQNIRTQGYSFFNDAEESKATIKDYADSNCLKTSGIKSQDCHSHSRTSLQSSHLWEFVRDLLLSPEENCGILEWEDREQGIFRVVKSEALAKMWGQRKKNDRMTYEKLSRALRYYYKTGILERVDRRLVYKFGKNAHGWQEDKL
Outline: as §1

[17] = target: T12, ETV3 (Homo sapiens, UniProt P41162-2 1-143); details: protein: recombinant; tags: N-terminal GST; dsDNA, one strand shown
T12 sequence: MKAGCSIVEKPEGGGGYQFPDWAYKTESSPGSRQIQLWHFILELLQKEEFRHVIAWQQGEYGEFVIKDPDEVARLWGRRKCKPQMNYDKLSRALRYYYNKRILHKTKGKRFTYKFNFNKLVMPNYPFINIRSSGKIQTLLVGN
Outline: as §1

[18] = target: ETV6 (Homo sapiens, UniProt P41212 1-452); details: protein: recombinant; tags: N-terminal GST; dsDNA, one strand shown
Sequence of ETV6 (P41212 whole entry): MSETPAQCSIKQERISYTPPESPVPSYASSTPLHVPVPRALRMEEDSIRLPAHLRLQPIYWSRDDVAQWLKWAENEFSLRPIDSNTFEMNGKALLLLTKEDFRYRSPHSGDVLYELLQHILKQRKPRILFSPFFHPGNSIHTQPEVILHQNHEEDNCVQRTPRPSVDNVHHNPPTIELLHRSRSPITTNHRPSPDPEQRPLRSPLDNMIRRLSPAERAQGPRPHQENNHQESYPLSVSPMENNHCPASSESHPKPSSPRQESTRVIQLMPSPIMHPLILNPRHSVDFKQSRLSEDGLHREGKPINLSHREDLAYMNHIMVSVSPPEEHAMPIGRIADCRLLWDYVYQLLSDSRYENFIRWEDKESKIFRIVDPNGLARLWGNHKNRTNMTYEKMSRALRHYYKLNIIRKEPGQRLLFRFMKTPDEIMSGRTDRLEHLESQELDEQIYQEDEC
Outline: as §1

In the case of TTTCCA, the binding signal [1] is reported as 1.34 fold enrichment (6-mer frequency, TF over GST control), the binding signal [2] is reported as 1.28 fold enrichment (6-mer frequency, TF over GST control) and the binding signal [3] is reported as 2.18 fold enrichment (6-mer frequency, TF over GST control). The binding signal [4] was 1.18 fold enrichment (6-mer frequency, TF over GST control), the binding signal [5] was 1.39 fold enrichment (6-mer frequency, TF over GST control) and the binding signal [6] was 1.39 fold enrichment (6-mer frequency, TF over GST control). For the same sequence, the binding signal [7] was 1.22 fold enrichment (6-mer frequency, TF over GST control), the binding signal [8] was 1.19 fold enrichment (6-mer frequency, TF over GST control) and the binding signal [9] was 1.61 fold enrichment (6-mer frequency, TF over GST control). For the same sequence, the binding signal [10] was 1.22 fold enrichment (6-mer frequency, TF over GST control), the binding signal [11] was 1.32 fold enrichment (6-mer frequency, TF over GST control) and the binding signal [12] was 1.41 fold enrichment (6-mer frequency, TF over GST control). For the same sequence, the binding signal [13] was 1.38 fold enrichment (6-mer frequency, TF over GST control), the binding signal [14] was 1.29 fold enrichment (6-mer frequency, TF over GST control) and the binding signal [15] was 1.35 fold enrichment (6-mer frequency, TF over GST control). For the same sequence, the binding signal [16] was 1.43 fold enrichment (6-mer frequency, TF over GST control), the binding signal [17] was 1.45 fold enrichment (6-mer frequency, TF over GST control) and the binding signal [18] was 1.54 fold enrichment (6-mer frequency, TF over GST control).
